# Assay outcomes deposited in PubChem by several laboratories.
# An excerpt weighted towards active compounds, which were near 2.3% of everything screened.
# LGR2 inh: inhibitors of bursicon-induced Drosophila LGR2 receptor cAMP signaling. 380,000 tested, 0.35% active. inhibition, % at 9.99 µM. AID 720647. HEK293 LGR2, CRE-luciferase, bursicon-stimulated, 4 h;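 active = drop in luminescence signal, shown as inhibition above about 50% in the replicate tests, limit read from the data, passing the limit was not always enough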;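 also: agonist challenge used bursicon conditioned medium at about half maximal strength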
# KKLEB tox: CF airway cell cytotoxicity counter-screen | KKLEB CF airway cells viability, ATPlite luminescence, overnight; hits give low values; cells stimulated with P. aeruginosa culture filtrate | activity change (cytotoxicity), % at 5 µM | 360,000 tested, 0.36% active | AID 602141;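 active = corrected activity change at or below -50% at 5 µM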
# CF NFkB inh: inhibitors of cystic fibrosis induced NF-kB | KKLEB NF-kB-GFP reporter, PAF-induced, GFP fluorescence overnight | 360,000 tested, 0.86% active | inhibition, % at 5 µM | AID 588850;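 active = at least 50% inhibition at 5 µM, scaled per plate between neutral and stimulator controls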;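 also: PAF is a Pseudomonas aeruginosa culture filtrate used as stimulus; plate controls were PAF-stimulated DMSO wells for no effect and unstimulated DMSO wells for full effect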
# HIF-2a inh: blocks HIF-2a reporter activity | 360,000 tested, 0.72% active | 786-0 RCC cells HIF-2a reporter, luciferase luminescence, overnight | inhibition, % at 18.8 µM | AID 624352;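 active = inhibition of the luminescence signal of 40% or more relative to plate controls, in a single-dose primary screen at 18.75 µM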
# TWEAK-Fn14 inh: TWEAK-Fn14 signaling inhibition | inhibition, % at 10 µM | TWEAK-stimulated Fn14 reporter cells, luciferase luminescence, 8 h | 360,000 tested, 2% active | AID 1159606; in the data active = inhibition above about 50%
# iPSC survival up: hiPSC single-cell survival enhancement; ATPlite luminescence; 100% = ROCK inhibitor wells, 0% = DMSO; 360,000 tested, 0.044% active; survival enhancement, % at 20 µM; in the data active = survival enhancement above about 18%;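 also: cells exposed to compounds for 16 hours before the ATP read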
# An asterisk follows results filed as active; ? = inconclusive; . = no result given.
SMILES,LGR2 inh,KKLEB tox,CF NFkB inh,HIF-2a inh,TWEAK-Fn14 inh,iPSC survival up
CCOC(=O)c1c(N)c2cc([N+](=O)[O-])ccc2n1C,-20,19,-51,-43,-41,0
O=C(O)c1ccc(CSc2nc3ccc(N4C(=O)C5C6C=CC(C6)C5C4=O)cc3s2)cc1 (configuration not stated),2,2,-2,31,51*,0
COc1ccc(NC(=O)N[C@@H]2CC[C@H](CCNC(=O)c3ccccc3F)O[C@H]2CO)cc1,30,.,.,.,.,.
Nc1nc2ccc(Cl)cc2cc1C(=O)NCCc1c[nH]c2ccccc12,.,.,.,4,52*,0
CCOC(=O)c1nn(-c2ccc3c(c2)CCN3C(C)=O)cc1O,46,-2,-3,-26,65*,-3
O=C1C=C(NCc2ccccc2)c2ccccc2C1=O,96*,6,30,19,69*,-2
Cc1ccc(-c2csc3ncnc(SCC(=O)Nc4nnc(C)s4)c23)cc1,.,-1,10,17,-3,1
CSc1ccc(/C=C/C(=O)Nc2ccccc2)cc1,77*,-24,-4,-114,72*,-1
COc1ccc2c3c([nH]c2c1)[C@H](CO)N(C(=O)C1CCCC1)CC31CCN(C)CC1,-12,.,.,.,.,.
Cc1sc(NC(=O)c2ccccc2)c(C(c2ccccn2)N2CCN(CCO)CC2)c1C (configuration not stated),15,-13,11,-21,65*,0
O=[N+]([O-])c1ccc(-[n+]2ccc3ccccc3c2)c([N+](=O)[O-])c1,-4,-81*,82*,34,57*,-4
O=C(CCCCCCCC(=O)c1ccccc1)c1ccccc1,.,-20,8,11,3,0
O=C(c1cc(-c2ccc3c(c2)OCO3)on1)N1CCN(c2ccccc2)CC1,-70,-6,10,-260,22,0
COCC(=O)N1CC2(CN(Cc3ccccc3)C2)c2c([nH]c3cc(OC)ccc23)[C@H]1CO,7,.,.,.,.,.
NC(=S)NN=C1c2cc(Cl)ccc2-c2c1cc(Cl)cc2[N+](=O)[O-],.,6,-183,-25,101*,1
CC(C)NC(=O)N(O)C1N(Cc2ccc3c(c2)OCO3)C(=S)SC1(C)C (configuration not stated),-19,0,-14,8,58*,-4
COc1ccc2c(c1)c(=O)oc1c(C)c(OCc3cc(C(=O)O)oc3C)ccc12,-35,14,-14,-20,79*,-1
Cc1ccc(-c2[nH]nc3c2C(c2cccnc2)C(C#N)=C(N)O3)cc1 (configuration not stated),-12,2,-13,-4,1,-1
COc1cccc(S(=O)(=O)N2CC3(CN[C@H](CO)c4[nH]c5cc(OC)ccc5c43)C2)c1,-28,.,.,.,.,.
COc1cc(/C=C2\SC(N)=NC2=O)ccc1O,?,-16,73*,31,100*,0
COc1ccc(S(=O)(=O)Nc2ccc3c(c2)CC(=O)N([C@H](C)CO)C[C@H](C)[C@@H](CN(C)Cc2ccc(C(=O)O)cc2)O3)cc1,3,.,.,.,.,.
O=[N+]([O-])c1ccc(O)c(C=Nc2cccc3ccccc23)c1,13,8,6,1,39,-1
COc1ccccc1-n1cnc2cc(NCc3ccccn3)ccc21,.,-7,9,-122,52*,5
NC1=NC[C@H](c2ccccc2)N1CC1CCCCC1,6,-14,4,5,9,-3
Cc1noc(C)c1NC(=O)Nc1cccc2c1O[C@@H](CN(C)CC1CCCCC1)[C@@H](C)CN([C@H](C)CO)C2=O,-29,.,.,.,.,.
SMILES,LGR2 inh,KKLEB tox,CF NFkB inh,HIF-2a inh,TWEAK-Fn14 inh,iPSC survival up
CC(NC(=O)C1CCN(S(=O)(=O)c2cc([N+](=O)[O-])ccc2Cl)CC1)c1ccccc1 (configuration not stated),21,-14,0,3,-3,-3
COC(=O)C(C(C)=O)C1=C/C(=N\S(=O)(=O)c2ccc(C)cc2)c2ccccc2C1=O (configuration not stated),.,6,4,5,17,0
C[C@H]1CN([C@@H](C)CO)S(=O)(=O)c2ccc(C#Cc3ccc(F)cc3)cc2O[C@@H]1CN(C)C(=O)c1ccccn1,-4,.,.,.,.,.
CCCNC(=O)N(C)C[C@@H]1Oc2ncc(-c3ccc(OC)cc3)cc2C(=O)N([C@@H](C)CO)C[C@@H]1C,-4,.,.,.,.,.
Cc1oc(=O)c(NC(=O)c2ccccc2)cc1C(N)=O,5,-3,5,4,-19,-1
O=C(NCC[C@@H]1CC[C@@H](NS(=O)(=O)c2ccc(F)cc2)[C@H](CO)O1)c1ccccc1F,10,.,.,.,.,.
COc1ccccc1-c1nnc2sc(-c3ccc(N(C)C)cc3)nn12,-6,-3,53*,-15,23,0
O=c1c2ccccc2oc2cc(C#Cc3ccccn3)ccc12,-39,22,-47,-264,65*,-2
CC(NC(=S)N1CCN(c2ccccc2)CC1)c1ccccc1 (configuration not stated),?,1,-7,-3,65*,-1
Cc1ccc(NC(=O)CSc2nn(-c3ccc(Cl)cc3)c(=S)s2)cc1S(=O)(=O)N(C)C,6,-7,-3,11,64*,2
C[C@]12C=CC(=O)C=C1CC[C@@H]1[C@@H]2[C@@H](O)C[C@@]2(C)[C@H]1CC[C@]2(O)C(=O)CO,4,26,73*,24,-7,2
CN(C)c1ccc(C(=O)n2nnc3ccccc32)cc1,.,-36,69*,-42,94*,0
CN1C(=O)c2cc(NC(=O)Nc3ccc(Cl)cc3)ccc2OC[C@H]2O[C@@H](CC(=O)NCCN3CCCCC3)CC[C@@H]21,-12,.,.,.,.,.
O=C(/C=C/c1ccccc1)Nc1cccc(C(=O)O)c1,103*,3,-4,87*,41,-2
c1ccc(Nc2nc(NCc3ccco3)c3ccccc3n2)cc1,6,-14,26,-187,52*,0
O=S(=O)(Nc1c(S(=O)(=O)c2ccccc2)c2nc3ccccc3nc2n1C1CCCCC1)c1ccccc1,?,1,26,-3,98*,0
C#CCOCCOCCOCCNc1nc(N2CCN(C(=O)CCCCCCCCCCNC(=O)[C@H](CCCCN)n3cc(CCO)nn3)CC2)nc(N2CCN(C(=O)CCCCCCCCCCNC(=O)[C@H](CCCN=C(N)N)n3cc(C[C@@H](C)CC)nn3)CC2)n1,.,9,-12,20,-8,-2
COc1cc(NC(=O)CSc2ncnc3c2cnn3Cc2ccccc2)cc(OC)c1,.,-14,18,21,62*,0
CCS(=O)(=O)c1ccc(N=Nc2ccc(O)c3ncccc23)c(OC)c1,47,-27,45,12,65*,-3
C=CCN1C(=O)S/C(=C/c2ccc(Sc3nc4ccccc4[nH]3)o2)C1=O,-19,-12,21,-16,73*,0
Cc1c(Nc2ccc3nonc3c2[N+](=O)[O-])c(=O)n(-c2ccccc2)n1C,-2,-16,2,15,1,-1
COc1ccccc1NC(=O)c1ccc(-c2ccccc2F)o1,3,10,-16,-357,-10,4
CCOC1=C2[C@H](c3ccccc3)N(S(=O)(=O)c3ccc(C)cc3)[C@H](C(C)C)[C@H]2C(C#N)(C#N)C(C#N)(C#N)C1,7,.,.,.,.,.
CCOC(=O)c1ccc2ncc(C(=O)OCC)c(Nc3ccc(N4CCOCC4)cc3)c2c1,55*,-4,65*,8,53*,0
